Measured values as given in paper PMC4102417.

System: murine 3T3 fibroblasts
Experiment: primary screen, percent viability or growth; higher = less effect of the substance
Method: Similarly, for measuring the cytotoxicity concentration (CC50) for 3T3 fibroblast cells, cultures were incubated with drugs for 72 hours and developed using Alamar Blue (Alamar Biosciences Inc, Sacramento, CA) as previously described.

Row | Compound | Mammalian (3T3) cell % growth at 10 uM
1 | COc1cc(-c2cc(=O)c3c(O)c(OC)c(OC)c(OC)c3o2)cc(OC)c1OC | 4%
2 | COC(=O)C1=C(C)NC(C)=C(C(=O)OCCN(C)Cc2ccccc2)C1c1cccc([N+](=O)[O-])c1 (stereo not shown) | 99.8%
3 | Cc1cc(/C=C/c2ccc3cc(N(C)C)ccc3[n+]2C)c(C)n1-c1ccccc1.O=C([O-])c1cc2ccccc2c(Cc2c(O)c(C(=O)O)cc3ccccc23)c1O | 50%
4 | CC(C)c1c(O)ccc2c1CC[C@H]1C(C)(C)CCC[C@]21C | 67.4%
5 | COC(=O)CCC(C)C1CCC2C3C(O)CC4CC(O)CCC4(C)C3CC(O)C12C (stereo not shown) | 81%
6 | CC(=O)Oc1ccc(Cl)c2cccnc12 | 0.5%
7 | COC(=O)C1(C)CCC2(C)CCC3(C)C4=CC=C5C(=CC(=O)C(O)=C5C)C4(C)CCC3(C)C2C1 (stereo not shown) | 0.6%
8 | CCN(CCCCOC(=O)c1ccc(OC)c(OC)c1)C(C)Cc1ccc(OC)cc1 (stereo not shown) | 92.3%
9 | O=c1cc(-c2cc(O)c(O)c(O)c2)oc2cc(O)cc(O)c12 | 100%
10 | CCC1(O)C(=O)OCc2c1cc1n(c2=O)Cc2cc3cc(O)ccc3nc2-1 (stereo not shown) | 23.9%
11 | Cc1nc2ccccn2c(=O)c1CCN1CCC(C(=O)c2ccc(F)cc2)CC1 | 91.6%
12 | O[C@H]1[C@H]2c3cc4c(cc3CN3CCC(=C[C@@H]1O)[C@H]23)OCO4 | 29.6%
13 | N[C@@H](Cc1ccc(O)c(O)c1)C(=O)O | 3.9%
14 | CC[C@@H](C(=O)[C@@H](C)[C@@H](O)[C@H](C)CCc1ccc(C)c(O)c1C(=O)O)[C@H]1O[C@](CC)([C@H]2CC[C@](O)(CC)[C@H](C)O2)C[C@@H]1C | 50.1%
15 | Nc1nc(N)c2nc(-c3ccccc3)c(N)nc2n1 | 72.7%
16 | CC(=O)[C@H]1CC[C@H]2[C@@H]3CC[C@H]4C[C@@H](O)CC[C@]4(C)[C@H]3CC[C@]12C | 100%
17 | CCN(CC)CCCC(C)Nc1c2ccc(Cl)cc2nc2ccc(OC)cc12.Cl.Cl (stereo not shown) | 5.3%

Row | Compound | Mammalian (3T3) cell % growth at 10 uM
18 | COC(=O)C1(C)CCCC2(C)c3ccc(O)c(C(C)C)c3CCC12 (stereo not shown) | 38.5%
19 | COC(=O)CC1C2(C)CC34OC5(C)OC6(C7/C(=C(\OC)C(C)C)C(=O)OC(c8ccoc8)C7(C)C(OC(=O)C(C)C)C(OC)C6(O5)C13C)C(OC)C4(OC)C2OC(C)=O (stereo not shown) | 53.4%
20 | CC(=O)OC1CCC2(C)C3=C(CCC2C1(C)C)C1(C)CCC(C(C)CCC=C(C)C)C1(C)CC3 (stereo not shown) | 87.6%
21 | C[C@@H]1C[C@@H]([C@H](O)CC2CC(=O)NC(=O)C2)C(=O)[C@@H](C)C1 | 36.9%
22 | C=CC(C)(O)CCC1C(=C)CC(OC(C)=O)C2C(C)(C)CCCC12C (stereo not shown) | 63.7%
23 | Oc1ccc2c(c1)OC[C@]1(O)Cc3cc(O)c(O)cc3[C@H]21 | 3.6%
24 | O=C(/C=C(/O)c1ccccc1)c1ccccc1O | 100%
25 | Oc1ccc2c(c1)O[C@H](c1ccc(O)c(O)c1)[C@@H](O)C2 | 97.8%
26 | C=C1C2CCC3(C)C(c4ccoc4)OC(=O)CC13OC1CC(OC(C)=O)C(C)(C)C(CC(=O)OC)C12C (stereo not shown) | 84.1%
27 | Clc1ccc2c(c1)C(N1CCNCC1)=Nc1ccccc1O2 | 98%
28 | O=c1c(O)c(-c2ccc(O)c(O)c2)oc2c(O)c(O)cc(O)c12 | 54.6%
29 | CC[C@H](C)C(=O)O[C@H]1CCC=C2C=C[C@H](C)[C@H](CC[C@@H]3C[C@@H](O)CC(=O)O3)[C@H]21 | 2.9%
30 | CC1(C)C(=O)C2OC2C2(C)C1CC(O)C1(C)C2CCC2(C)C(c3ccoc3)OC(=O)C3OC321 (stereo not shown) | 77.3%
31 | Cl.NCC(=O)c1ccccc1 | 85.5%
32 | Cl.OC(c1cc(C(F)(F)F)nc2c(C(F)(F)F)cccc12)C1CCCCN1 (stereo not shown) | 94.7%
33 | NCCc1ccc(O)c(O)c1 | 2.4%
34 | COc1c(C)c2c(c(O)c1C/C=C(\C)CCC(=O)O)C(=O)OC2 | 97.2%
